Where “and” joins values, the source holds several entries; their conditions need not be identical. Equal values may be shown once. Results filed as inconclusive are left out. Where a call stands in place of a potency, no number is given. Calls of active or inactive are those of the source. The call rests on the fitted dose curve; in most records, active means well fitted cell-killing curve with a large enough effect in the repeat runs; inconclusive means weak or mixed curves, or effect the other way; inactive means flat fitted curve, though single readings scatter.
assay: cAMP Responsive Elements (CRE) small molecule antagonists, cell-based qHTS assay: qHTS cell viability counter screen (AID 2060913); conditions: CRE-bla HEK293T viability, CellTiter-Glo luminescence, 5 h; series mostly up to 92.4 µM; further: nearly all actives have a fitted effect of over 40% in size
Excerpt: U.S. Tox21 Program National Center for Advancing Translational Sciences [NCATS] Division of Preclinical Innovation [DPI] U.S. Environmental Protection Agency [EPA] National Institutes of Environmental Health Sciences [NIEHS] National Toxicology Program [NTP] U.S. Food and Drug Administration [FDA] Tox21 Assay Overview: CREB (cyclic-AMP Responsive Element Binding Protein) is a cellular transcription factor. It binds to certain DNA sequences called cAMP Responsive Elements (CRE) and regulates the transcription of the genes. […] This cell line can be used to find agonists/antagonists of the cyclic AMP signaling pathway. The activation of the report gene under culture conditions can be detected by fluorescence intensity. This cell line has been used to screen the Tox21 10K compound library to identify agonists that induce oxidative stress. The cytotoxicity of the Tox21 compound library against the CRE-bla cell line was tested in parallel by measuring the cell viability using CellTiter-Glo assay (Promega, Madison, WI) in the same wells.
Tox21 Assay Protocol Summary: CRE-bla Hek 293T cells were suspended in assay medium (DMEM containing 10% dialyzed FBS, 0.1 mM NEAA, 1 mM sodium pyruvate and 25 mM HEPES) and dispensed at 2,000 cells/4 uL /well into 1536-well black wall/clear bottom plates using a Multidrop Combi (ThermoFisher Scientific, Waltham, MA) dispenser. After the assay plates were incubated at 37 C/5% CO2 for 18 hrs, 23 nL of compounds dissolved in DMSO, positive controls or DMSO only was transferred to the assay plate by a pintool workstation (Kalypsys, San Diego, CA), followed by addition of 1 uL of 1.25uM NKH477 (0.25 uM as final concentration) in assay medium using a Flying Reagent Dispenser (Aurora Discovery, San Diego, CA). The plates were incubated at 37 C and 5% CO2 for 3 hrs. Then 1 uL of LiveBLAzer B/G FRET substrate (Invitrogen, Carlsbad, CA) was added to each well using Bioraptr Flying Reagent Dispenser (FRD, Aurora Discovery, San Diego, CA). The plates were incubated at room temperature for 2 h, then fluorescence intensities were measured using an Envision plate reader (PerkinElmer, Shelton, CT) at Excitation 405nm, Emission 460nm and 530nm. The % activity was determined from the ratio of 460nm/530nm. For cell viability readout that measures cytotoxicity, 4 uL /well of CellTiter-Glo reagent was added into the assay plates using Bioraptr FRD. After 30 min incubation at room temperature, the luminescence intensity in the assay plates was measured using a ViewLux (PerkinElmer, Shelton, CT) plate reader.

Row | Compound | Potency | viability change, negative = cytotoxic
1 | Cc1occc(=O)c1OC(=O)C(C)C | inactive | –
2 | CCN(CC)CCCC(C)Nc1ccnc2cc(Cl)ccc12 (stereo not given) | – | 4.94% [at 8.39 µM] (inactive) and -2.8% [at 18.9 µM] (inactive)
3 | CC(C)(CCC(=O)O)C(=O)O | inactive | –
4 | CCN(CCC#N)c1ccc(N=Nc2ccc([N+](=O)[O-])cc2)cc1 | inactive | –
5 | N#C[C@@H]1C[C@@H]2C[C@@H]2N1C(=O)[C@@H](N)C12CC3CC(CC(O)(C3)C1)C2 | inactive | –
6 | NCCCOCCOCCOCCCN | inactive | –
7 | O=C1OC(=O)c2cccc3cccc1c23 | inactive | –
8 | Cc1cn([C@@H]2O[C@H](CO)[C@@H](O)[C@@H]2F)c(=O)[nH]c1=O | inactive | –
9 | O=C1c2ccccc2C(=O)C1c1nc2ccccc2c(Br)c1O | inactive | –
10 | CCCCCCCCCC#N | inactive | –
11 | CCCCN1C(=O)c2ccccc2C1=O | inactive | –
12 | OCC#CCO | inactive | –
13 | CC(=O)c1cccc([N+](=O)[O-])c1 | inactive | –
14 | CCCCCCCCCCOCC(O)CN (stereo not given) | inactive | –
15 | CC(C)CCOC(=O)CC(C)C | inactive | –
16 | O=C1CCC/C=C\CCCCCCCCCC1 | inactive | –
17 | C#CCN(C)CCCOc1ccc(Cl)cc1Cl | inactive | –
18 | CCOCCOCCOC(C)=O | inactive | –
19 | Cc1cccc(C)c1NC(=O)c1cc(S(N)(=O)=O)c(Cl)cc1O | inactive | –
20 | CC1Cc2ccccc2N1NC(=O)c1ccc(Cl)c(S(N)(=O)=O)c1 (stereo not given) | inactive | –

Row | Compound | Potency | viability change, negative = cytotoxic
21 | CCCCN(C)C | inactive | –
22 | N#Cc1ccccc1O | inactive | –
23 | CC(C)(CO)[C@@H](O)C(=O)NCCCO | inactive | –
24 | CO[C@@H]1COCC[C@@H]1N[C@@H]1CC[C@@](C(=O)N2CCc3ncc(C(F)(F)F)cc3C2)(C(C)C)C1 | inactive | –
25 | Cc1c(C(C)C)c(=O)n(-c2ccccc2)n1C | inactive | –
26 | Cc1ccc2cccnc2c1 | inactive | –
27 | Cc1ccccc1C | inactive | –
28 | COc1c(Cl)ccc(Cl)c1C(=O)O | inactive | –
29 | O=C(O)c1ccc(OCCCOc2ccc(C(=O)O)cc2)cc1 | inactive | –
30 | CC(=O)c1ccc2c(c1)[C@H](NC(=O)c1ccc(F)cc1)[C@@H](O)C(C)(C)O2 | inactive | –
31 | COC(=O)CCc1ccc(OCC(O)CNC(C)C)cc1 (stereo not given) | inactive | –
32 | CCN(CC)CCOC(=O)C(c1ccccc1)c1ccccc1 | inactive | –
33 | Cc1cccc(N(C)C(=S)Oc2ccc3c(c2)C2CCC3C2)c1 (stereo not given) | inactive | –
34 | c1cc(N(CC2CO2)CC2CO2)ccc1Cc1ccc(N(CC2CO2)CC2CO2)cc1 (stereo not given) | inactive | –
35 | CCn1cc(C(=O)O)c(=O)c2cc(F)c(N3CCN(C)CC3)cc21 | – | 3.1% [at 18.9 µM] (inactive)
36 | COC(=O)C(C)=O | inactive | –
37 | CCN(CC)CCNC(C(=O)OCCC(C)C)c1ccccc1 (stereo not given) | inactive | –
38 | OCc1c[nH]c2ccccc12 | inactive | –
39 | COCCc1ccccn1 | inactive | –
40 | O=C(Cl)c1ccc(C(=O)Cl)cc1 | inactive | –

Source: PubChem BioAssay (Tox21)
